Screening results: PubChem, National Center for Advancing Translational Sciences (NCATS)
FLuc counter = firefly luciferase modulation, counter-screen for miR-21 project. P08659. Potency, µM (doses to about 57.5 µM), without a hit: at the highest dose activity change, negative = inhibition, actives largely listed as inhibitors. purified FLuc, Km substrates, luminescence inhibition. 6.9% of 360,000 active;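 note: plate controls were vehicle for no effect and reference inhibitor for full effect; nearly all actives have a fitted effect of over 55% in size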
Target sequence (P08659 whole entry, looked up): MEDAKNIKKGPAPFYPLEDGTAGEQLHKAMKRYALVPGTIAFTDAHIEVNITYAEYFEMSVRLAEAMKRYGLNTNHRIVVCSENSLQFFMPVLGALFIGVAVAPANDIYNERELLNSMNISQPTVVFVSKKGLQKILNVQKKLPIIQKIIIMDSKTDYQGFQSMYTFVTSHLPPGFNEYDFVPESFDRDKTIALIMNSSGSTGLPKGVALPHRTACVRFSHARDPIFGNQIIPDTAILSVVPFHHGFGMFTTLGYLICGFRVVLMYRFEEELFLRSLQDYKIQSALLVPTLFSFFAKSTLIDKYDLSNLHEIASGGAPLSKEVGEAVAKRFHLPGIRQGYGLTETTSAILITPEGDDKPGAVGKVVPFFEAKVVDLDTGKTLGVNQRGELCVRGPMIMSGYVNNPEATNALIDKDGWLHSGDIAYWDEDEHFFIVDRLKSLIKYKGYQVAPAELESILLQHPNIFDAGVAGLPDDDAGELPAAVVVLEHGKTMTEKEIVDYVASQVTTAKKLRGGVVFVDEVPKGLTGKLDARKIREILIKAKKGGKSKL
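Biochemical qHTS of compounds, final roughly 60 µM downward over six points, against 10 nM purified firefly luciferase using Km concentrations of substrates (10 uM D-luciferin, 10 uM ATP) in Tris acetate pH 7.5 buffer; luminescence output.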
NPC1 promoter act = NPC1 promoter activation | Huh7 NPC1 promoter luciferase reporter, 24 h | Potency, µM (series often up to 9.22 µM), without a hit: at the highest dose activation, usual class: activators | 2.4% of 320,000 active; note: % of control where 0% means no effect; nearly all actives have a fitted effect of over 60% in size
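Luminescence from an NPC1 promoter-driven luciferase reporter in stably transfected Huh7 cells was measured after 24 h compound treatment at 37 °C, followed by 10 min ambient incubation with luciferase detection reagent.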
Rab9 prom act = Rab9 promoter activation | Huh7 Rab9 promoter-luciferase reporter, luminescence, 24 h | Potency, µM (titrated, usually from 9.22 µM), without a hit: at the highest dose activation, negative = inhibition, most hits filed as activators | 2.8% of 320,000 active | AID 485297; note: % of control where 0% means no effect; nearly all actives have a fitted effect of over 60% in size
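Rab9 promoter-driven luciferase in stably transfected Huh7 cells; 1500 cells/well rested 2 h, exposed to compound in DMSO for 24 h at 37 °C, 5% CO2. Luminescence read 10 min after adding luciferase reagent at ambient temperature.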
SMN2 splice enh = enhancers of SMN2 splice variant expression. 2.8% of 210,000 active. AID 1458. Potency, µM (titrated, usually from 46.1 µM), for inactives: at the highest dose activity change, positive = activation, usual class: activators. HEK293 SMN2-luciferase splicing reporter, luminescence, 30-36 h; note: % of control where 0% means no effect; nearly all actives have a fitted effect of over 55% in size
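HEK293 cells carry an SMN2 minigene-luciferase reporter in which exon 7 inclusion puts luciferase in frame. Cells were seeded at 2000 cells/well, attached for 10-12 hours, then exposed to compounds for 30-36 hours at 37C before ONE-Glo luminescence.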
Luc counter = counter-screen: inhibitors of Kinase-Glo firefly luciferase; Q27757; Kinase-Glo luciferase, ATP luminescence, 8 min; Potency, µM (titrated, usually from 38.3 µM), for inactives: at the top dose activity change, negative = inhibition, hits mostly inhibitors; 0.28% of 200,000 active; AID 1379; note: % is set by controls: 0 for no effect and ±100 for the full control effect; nearly all actives have a fitted effect of over 60% in size
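Light output from Kinase-Glo luciferase with luciferin and 10 uM ATP in 50 mM imidazole pH 7.2, KCl, MgCl2, Tween 20, BSA; compound pin-delivered, 8-min ambient incubation, then luminescence read.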
ELG1 genotox = induces genotoxicity in HEK293T cells with luciferase-tagged ELG1; HEK293T ELG1-luciferase reporter, luminescence, 16 h; Potency, µM (highest dose often 46 µM), inactives show at the highest dose activity change, positive = activation, most hits filed as activators; 1.3% of 330,000 active; AID 504466; note: % of control where 0% means no effect; nearly all actives have a fitted effect of over 60% in size
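After overnight (16 hr) compound treatment at 37 °C, ELG1-luciferase HEK293T cells were lysed with ONE-Glo; luminescence quantified 30 min later at room temperature.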
Starred values were filed as active, the others as inactive; u = inconclusive; x = no result shown. Rows were chosen to be rich in hits. Some 7.5% of all compounds tested hit in one or more screens of this group. Calls come from the whole dose curve; as a rule, active = well fitted curve in the direction sought with a large enough effect; inconclusive = small, poorly fitted or top-dose-only effect, or another doubt; inactive = no such curve, though single readings can be large; an effect the other way counts as inactive or inconclusive. Potency is the fitted concentration of half-maximal effect.

SMILES	FLuc counter	NPC1 promoter act	Rab9 prom act	SMN2 splice enh	Luc counter	ELG1 genotox
COc1cc(/C=C2\SC(=Nc3ccccc3OC)NC2=O)ccc1O	u	-24%	0%	x	x	0%
CCOc1cc(C(=O)Nc2nnc(C)s2)cc(OCC)c1OCC	10%	1%	-6%	u	2%	0%
N#Cc1ccc(OCc2ccc(C(=O)O)o2)cc1	u	-5%	11%	x	x	0%
O=C(Cn1ccsc1=NC(=O)C(F)(F)F)c1ccccc1	-12%	u	2.8µM*	u	4%	15%
COc1ccc(-n2ccn(Cc3ccc(C)cc3)c(=O)c2=O)cc1OC	-6%	x	x	x	x	x
O=C(COc1ncnc2cc(Cl)ccc12)c1ccc2c(c1)OCCO2	1.9µM*	3.2µM*	0.63µM*	x	x	u
Cc1cccc(C)c1N=C1NN=C(c2ccccc2F)CS1	-26%	-3%	-4%	x	x	-5%
Cc1ccc(C)c(NS(=O)(=O)c2cc3c(cc2C)n(C)c(=O)c(=O)n3C)c1	4%	x	x	x	x	x
O=C(NCc1ccccc1)Nc1cccn(Cc2ccccc2)c1=O	11µM*	1%	-7%	-18%	-2%	-2%
Cc1[nH]n(-c2ccccc2)c(=O)c1N=Nc1ccc(Cl)cc1	-19%	23%	13%	x	x	-2%
COC(=O)Cc1cc(=O)[nH]c(Nc2nc3ccccc3o2)n1	17µM*	5%	-4%	24%	4%	8%
Cc1cccc(C2NC(=O)c3c(sc(C)c3C)N2)c1O (stereo not drawn)	u	16%	0%	-2%	-6%	-1%
Cc1ccnc(NC(=O)COc2ccc(Cl)cc2)n1	24µM*	19%	21%	x	x	u
COc1ccc(-n2cc(-c3ccccc3)c3c(NCCc4ccc(OC)c(OC)c4)ncnc32)cc1	-7%	x	x	x	x	x
CCOC(=O)CSc1nc2ccccc2c(=O)n1NC(=O)c1ccccc1	u	u	3.5µM*	16µM*	-2%	u
Cc1ccc(-n2c(C)cc(/C=C3\SC(=O)NC3=O)c2C)cc1	2.7µM*	2.5µM*	0.71µM*	x	x	u
Cc1ccc(N/C=C/C(=O)c2ccc(C)cc2)cc1	0.76µM*	1.4µM*	1.6µM*	x	-14%	u
C(=N\Nc1nc(-c2ccccc2)cs1)/c1cccs1	5.4µM*	21%	u	7.9µM*	-4%	16µM*
O=C(CSc1nnc(-c2ccccn2)o1)Nc1ccccc1	-16%	2.5µM*	2.5µM*	11µM*	0%	u
COc1cccc(N2CCN(C(=O)c3ccc4ccccc4c3)CC2)c1	-15%	-2%	1%	x	x	-6%
COC(=O)c1sccc1NC(=O)Nc1cc(C)cc(C)c1	7.6µM*	4%	-5%	x	x	u
Cc1cccc(NC(=O)CSc2nccn2Cc2ccc(F)cc2)c1C	2%	x	x	x	x	x
CCN1CCN(Cc2ccc(NC(=O)c3ccc(C)c(NC(=O)C(=O)c4c[nH]c5ccccc45)c3)cc2C(F)(F)F)CC1	u	-1%	-5%	x	x	-14%
OCC#CCSc1nnc(-c2ccc(Br)cc2)o1	u	10%	-4%	-10%	1%	21µM*
Cn1c(=Nc2ccccc2)sc2ccccc21	21µM*	14%	24%	-20%	-1%	u
SMILES	FLuc counter	NPC1 promoter act	Rab9 prom act	SMN2 splice enh	Luc counter	ELG1 genotox
O=C(NCC(c1ccc2c(c1)OCO2)N1CCOCC1)c1c(F)cccc1F (stereo not drawn)	-4%	x	x	x	x	x
Cc1cccnc1NC(=O)CCC(=O)c1cccs1	0%	-1%	-1%	x	x	0%
O=C(Oc1ccc(Cl)cc1)c1ccc(COC(=O)c2cnccn2)cc1	12µM*	-5%	-3%	12%	0%	9%
O=C(NOCc1ccccc1)c1ccccc1	6µM*	3.2µM*	1.8µM*	x	x	6.5µM*
COc1ccc(-c2cc(C(=O)Nc3ccc(O)cc3)c3ccccc3n2)cc1OC	5.4µM*	11%	29%	x	x	0%
O=C(Nc1ccncc1)c1ccc2ncsc2c1	-18%	25%	19%	x	x	u
Cc1c(C)c2ccc(OCC(=O)NCc3ccccn3)cc2oc1=O	4%	-5%	3%	x	x	8%
Cc1cc(C)cc(OCC(=O)Nc2ccc(S(=O)(=O)Nc3onc(C)c3C)cc2)c1	u	x	x	-1%	x	x
O=C(CSc1nc(-c2cccc(F)c2)[nH]c1-c1ccccc1)Nc1ccc2c(c1)OCCO2	u	x	x	37%	x	x
COc1ccc(C(C)=O)c(O)c1	x	x	x	-7%	-13%	x
OC1(c2cccc(C(F)(F)F)c2)CCN(c2ccc(-c3ccccc3)nn2)CC1	-19%	3.2µM*	1.4µM*	u	-2%	14%
Fc1ccccc1-n1ncc2c1ncn1nc(Cc3ccccc3)nc21	6µM*	x	x	11µM*	x	x
Cc1cc2nc(-c3ccccc3)cc(=O)n2[nH]1	6.7µM*	u	u	x	x	11%
COc1ccccc1C(=O)NCCC(=O)NCC(c1ccc(F)cc1)N1CCOCC1 (stereo not drawn)	3%	-5%	0%	x	x	1%
Nc1nnc(SCC(=O)Nc2cccnc2Cl)s1	-8%	2%	-6%	x	x	-4%
O=C(/C=C/c1ccccc1Cl)Nc1ccncc1	4.3µM*	u	2.8µM*	17%	2%	11%
Cc1ccccc1-c1nnc(CN2CCN(c3cc(Cl)ccc3C)CC2)o1	-8%	x	x	-26%	x	x
CN(C)c1ccc(C(=O)n2nnc3ccccc32)cc1	0.13µM*	5%	2%	2%	u	u
O=c1c2c3c(sc2ncn1/N=C/c1cccnc1)CCCC3	15µM*	-1%	22%	8%	-2%	10%
CCOC(=O)N/N=C/C=C/c1ccccc1	u	u	u	11µM*	-3%	u
Cc1ccc(C(=O)Nc2nnc(C)s2)cc1	12µM*	3.5µM*	3.2µM*	14µM*	-6%	-2%
Cc1ccc2c(c1)cc1c(=O)n(CC(=O)NCc3ccco3)nc(C)n12	0%	x	x	-5%	x	x
CCOC(=O)c1[nH]c(C)c(C(=O)O)c1C	0%	0%	-4%	-9%	2%	-4%
Cc1ccc(C(=O)Nc2scc(-c3ccccc3)c2C(=O)O)o1	15µM*	-1%	3%	4%	-14%	7%
COc1ccc(CCNC(=O)Cn2cc(S(=O)(=O)Cc3cccc(Cl)c3)c3ccccc32)cc1OC	0%	x	x	x	x	x
N#CC1=C(N)Oc2c(ccc3ccccc23)C1c1ccsc1 (stereo not drawn)	u	-5%	-23%	-29%	2%	15µM*
